The supplement of paper PMC8975748
Counter-ions that a name gives are not always drawn. ± gives the standard deviation of the averaged measurements.

Key:
[1] = test system: Saccharomyces cerevisiae BY4741 SeMeCo community; assay: mean cell size (pixel area) (pixels); higher = larger cells; details: 10 µM; 24 h; SM minimal medium
In short: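 Yeast cells were fixed with paraformaldehyde, imaged by automated confocal microscopy and analysed in Harmony to obtain mean cell pixel area per well. They came from a four-plasmid fluorescent Saccharomyces cerevisiae BY4741 community, each plasmid complementing one auxotrophy and carrying a fluorescent marker. Before imaging, 70 µl of culture at OD600 = 0.3 was incubated for 24 h in SM medium in 384-well plates predosed acoustically with drug (final 10 µM). Values are means of 3 replicates. Same SeMeCo high-content imaging drug screen: Selleck FDA-approved drugs at 10 µM, 24 h in SM medium, 384-well plates, 3 replicates.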

[2] = test system: Saccharomyces cerevisiae BY4741 SeMeCo community; assay: z-score of prototroph abundance vs DMSO median; higher = larger share of this subpopulation than in DMSO controls; details: 10 µM; 24 h; SM minimal medium; subpopulation (auxotrophy): Prototroph
In short: (§1)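 Four plasmids, each restoring a single auxotrophy and encoding a distinct fluorescent protein, were carried by a Saccharomyces cerevisiae BY4741 community. After overnight growth to OD600 1.0 and dilution to 0.3, 70 µl per well was grown for 24 h in minimal SM medium on 384-well plates acoustically predosed with library drugs at 10 µM final. Following paraformaldehyde fixation, automated confocal microscopy was used, with single-auxotroph fluorescent strains defining thresholds and autofluorescence correction. Subpopulation abundance was then scored as a z-score against the vehicle-well median.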

[3] = test system: Saccharomyces cerevisiae BY4741 SeMeCo community; assay: z-score of subpopulation abundance vs DMSO median, subpopulation auxotrophic for M; higher = larger share of this subpopulation than in DMSO controls; details: 10 µM; 24 h; SM minimal medium; subpopulation (auxotrophy): M
In short: as §1

[4] = test system: Saccharomyces cerevisiae BY4741 SeMeCo community; assay: z-score of subpopulation abundance vs DMSO median, subpopulation auxotrophic for L; higher = larger share of this subpopulation than in DMSO controls; details: 10 µM; 24 h; SM minimal medium; subpopulation (auxotrophy): L
In short: as §1

[5] = test system: Saccharomyces cerevisiae BY4741 SeMeCo community; assay: z-score of subpopulation abundance vs DMSO median, subpopulation auxotrophic for U; higher = larger share of this subpopulation than in DMSO controls; details: 10 µM; 24 h; SM minimal medium; subpopulation (auxotrophy): U
In short: as §1

[6] = test system: Saccharomyces cerevisiae BY4741 SeMeCo community; assay: z-score of subpopulation abundance vs DMSO median, subpopulation auxotrophic for H; higher = larger share of this subpopulation than in DMSO controls; details: 10 µM; 24 h; SM minimal medium; subpopulation (auxotrophy): H
In short: as §1

[7] = test system: Saccharomyces cerevisiae BY4741 SeMeCo community; assay: z-score of subpopulation abundance vs DMSO median, subpopulation auxotrophic for LU; higher = larger share of this subpopulation than in DMSO controls; details: 10 µM; 24 h; SM minimal medium; subpopulation (auxotrophy): LU
In short: as §1

[8] = test system: Saccharomyces cerevisiae BY4741 SeMeCo community; assay: z-score of subpopulation abundance vs DMSO median, subpopulation auxotrophic for LM; higher = larger share of this subpopulation than in DMSO controls; details: 10 µM; 24 h; SM minimal medium; subpopulation (auxotrophy): LM
In short: as §1

[9] = test system: Saccharomyces cerevisiae BY4741 SeMeCo community; assay: z-score of subpopulation abundance vs DMSO median, subpopulation auxotrophic for HU; higher = larger share of this subpopulation than in DMSO controls; details: 10 µM; 24 h; SM minimal medium; subpopulation (auxotrophy): HU
In short: as §1

[10] = test system: Saccharomyces cerevisiae BY4741 SeMeCo community; assay: z-score of subpopulation abundance vs DMSO median, subpopulation auxotrophic for UM; higher = larger share of this subpopulation than in DMSO controls; details: 10 µM; 24 h; SM minimal medium; subpopulation (auxotrophy): UM
In short: as §1

[11] = test system: Saccharomyces cerevisiae BY4741 SeMeCo community; assay: z-score of subpopulation abundance vs DMSO median, subpopulation auxotrophic for HL; higher = larger share of this subpopulation than in DMSO controls; details: 10 µM; 24 h; SM minimal medium; subpopulation (auxotrophy): HL
In short: as §1

[12] = test system: Saccharomyces cerevisiae BY4741 SeMeCo community; assay: z-score of subpopulation abundance vs DMSO median, subpopulation auxotrophic for HLU; higher = larger share of this subpopulation than in DMSO controls; details: 10 µM; 24 h; SM minimal medium; subpopulation (auxotrophy): HLU
In short: as §1

[13] = test system: Saccharomyces cerevisiae BY4741 SeMeCo community; assay: z-score of subpopulation abundance vs DMSO median, subpopulation auxotrophic for HLM; higher = larger share of this subpopulation than in DMSO controls; details: 10 µM; 24 h; SM minimal medium; subpopulation (auxotrophy): HLM
In short: as §1

[14] = test system: Saccharomyces cerevisiae BY4741 SeMeCo community; assay: z-score of subpopulation abundance vs DMSO median, subpopulation auxotrophic for HUM; higher = larger share of this subpopulation than in DMSO controls; details: 10 µM; 24 h; SM minimal medium; subpopulation (auxotrophy): HUM
In short: as §1

[15] = test system: Saccharomyces cerevisiae BY4741 SeMeCo community; assay: z-score of subpopulation abundance vs DMSO median, subpopulation auxotrophic for LUM; higher = larger share of this subpopulation than in DMSO controls; details: 10 µM; 24 h; SM minimal medium; subpopulation (auxotrophy): LUM
In short: as §1

[16] = test system: Saccharomyces cerevisiae BY4741 SeMeCo community; assay: z-score of subpopulation abundance vs DMSO median, subpopulation auxotrophic for HLUM; higher = larger share of this subpopulation than in DMSO controls; details: 10 µM; 24 h; SM minimal medium; subpopulation (auxotrophy): HLUM
In short: as §1

[17] = test system: Saccharomyces cerevisiae BY4741 SeMeCo community; assay: z-score of subpopulation abundance vs DMSO median, subpopulation auxotrophic for HM; higher = larger share of this subpopulation than in DMSO controls; details: 10 µM; 24 h; SM minimal medium; subpopulation (auxotrophy): HM
In short: as §1

Row | Compound | mean cell size [1] | z-score of prototroph abundance [2] | z-score of subpopulation abundance [3] | z-score of subpopulation abundance [4] | z-score of subpopulation abundance [5] | z-score of subpopulation abundance [6] | z-score of subpopulation abundance [7] | z-score of subpopulation abundance [8] | z-score of subpopulation abundance [9] | z-score of subpopulation abundance [10] | z-score of subpopulation abundance [11] | z-score of subpopulation abundance [12] | z-score of subpopulation abundance [13] | z-score of subpopulation abundance [14] | z-score of subpopulation abundance [15] | z-score of subpopulation abundance [16] | z-score of subpopulation abundance [17]
1 | CCC(=O)NS(=O)(=O)c1ccc(-c2c(-c3ccccc3)noc2C)cc1 [Parecoxib] | 12.6 ± 0.088 | -0.12 | 0.6 | 0.2 | -0.29 | 0.1 | -0.15 | 0.77 | -0.34 | 0.49 | 0.12 | 0.16 | 0.22 | -0.44 | 0.13 | -0.37 | –
2 | CN1CCN(C2=Nc3cc(Cl)ccc3Nc3ccccc32)CC1 [Clozapine] | 12.4 ± 0.21 | 0.32 | -0.47 | -0.41 | 0.17 | -0.49 | -1.03 | -0.26 | -0.45 | 0.28 | 0.94 | -0.01 | -0.52 | 0.23 | 0.32 | – | -0.07
3 | C[C@@H](O)[C@H]1C(=O)N2C(C(=O)O)=C(S[C@@H]3CN[C@H](C(=O)N(C)C)C3)[C@H](C)[C@H]12 [Meropenem] | 12.4 ± 0.19 | 0.37 | -0.33 | 0.05 | – | -0.03 | -0.26 | -0.29 | -0.01 | -0.33 | -0.23 | 0.14 | -0.34 | 0.12 | -0.39 | – | 0.18
4 | C#C[C@]1(O)CC[C@H]2[C@@H]3CCC4=CC(=O)CC[C@@H]4[C@H]3CC[C@@]21CC [Levonorgestrel] | 12.4 ± 0.16 | 0.69 | -0.18 | -0.24 | 0.3 | -0.72 | -0.04 | -0.89 | -0.13 | -0.13 | -0.95 | 0.05 | -0.96 | -0.08 | -0.68 | -0.86 | –
5 | CN(C)CCCN1c2ccccc2CCc2ccc(Cl)cc21 [Clomipramine HCl] | 12.55 ± 0.052 | -0.93 | 0.54 | -0.45 | 1.4 | -0.49 | 0.32 | -0.41 | 0.31 | 0.93 | -0.45 | -0.16 | 0.29 | 1.2 | 1.56 | 1.45 | –
6 | CCCCOC(=O)c1ccc(O)cc1 [Butylparaben] | 12.3 ± 0.29 | 1.77 | -0.57 | -0.62 | -0.7 | -1.64 | -1.79 | -0.49 | -1.93 | -1.24 | -0.99 | -1.3 | -0.41 | -1.38 | -0.62 | 0.07 | –
7 | CN(Cc1ccc(C(C)(C)C)cc1)Cc1cccc2ccccc12 [Butenafine HCl] | 12.2 ± 0.22 | – | 0.23 | -0.23 | -1.08 | -0.76 | -1.41 | -0.39 | – | – | -0.63 | -0.68 | -0.42 | -1.45 | -0.75 | – | -1.43
8 | C#C[C@]1(O)CC[C@H]2[C@@H]3CCC4=CC(=O)CC[C@@H]4[C@H]3C(=C)C[C@@]21CC [Etonogestrel] | 12.4 ± 0.14 | 0.26 | -1.48 | -0.43 | 1.19 | – | 0.5 | -0.7 | 0.83 | 0.08 | – | 0.5 | -0.55 | -0.52 | -0.63 | -0.23 | –
9 | Cc1onc(-c2c(Cl)cccc2Cl)c1C(=O)N[C@@H]1C(=O)N2[C@@H]1SC(C)(C)[C@@H]2C(=O)O [Dicloxacillin Sodium] | 12.4 ± 0.18 | 0.04 | -0.23 | 1.32 | -0.31 | 0.19 | 0.85 | 0.35 | -0.23 | -0.45 | -0.68 | -0.51 | -0.56 | -0.11 | 0.88 | 1.07 | –
10 | N#CC(c1ccc(Cl)cc1)c1c(Cl)cc(-n2ncc(=O)[nH]c2=O)cc1Cl (stereo not given) [Diclazuril] | 12.52 ± 0.088 | – | 0.92 | -0.07 | -1.07 | -0.16 | -0.92 | -0.81 | -0.93 | – | -0.28 | -0.02 | 0.16 | -0.94 | -0.7 | – | -0.31
11 | Cn1c(=O)c2[nH]cnc2n(C)c1=O [Aminophylline] | 12.5 ± 0.19 | -0.44 | 0.43 | 0.83 | 0.26 | – | 1.06 | 0.92 | -0.5 | 0.33 | – | -0.5 | -0.27 | 0.11 | 0.29 | – | 0.42
12 | O=C(c1ccc(OCCN2CCCCC2)cc1)c1c(-c2ccc(O)cc2)sc2cc(O)ccc12 [Raloxifene HCl] | 12.2 ± 0.27 | 0.44 | 0.58 | 1.28 | -1.87 | 0.59 | -1.4 | 1.33 | – | -0.85 | 0.66 | -0.29 | -0.47 | 0.06 | -0.24 | – | 0.58
13 | CO[C@H]1C[C@@H]2CC[C@@H](C)[C@@](O)(O2)C(=O)C(=O)N2CCCC[C@H]2C(=O)O[C@H]([C@H](C)C[C@@H]2CC[C@@H](OC(=O)C(C)(CO)CO)[C@H](OC)C2)CC(=O)[C@H](C)/C=C(\C)[C@@H](O)[C@@H](OC)C(=O)[C@H](C)C[C@H](C)/C=C/C=C/C=C/1C | 14.17 ± 0.036 | -18.4 | -1.76 | -0.9 | 3.43 | – | 4.31 | 5.51 | 28 | 11.2 | 15.9 | 28 | 21.4 | 28.7 | 14.2 | – | 23.9
14 | OCCN1CCN(CC/C=C2/c3ccccc3Sc3ccc(C(F)(F)F)cc32)CC1 [Flupenthixol dihydrochloride] | 12.24 ± 0.076 | -0.24 | -0.29 | 1.34 | -0.72 | – | 0.47 | 0.75 | 0.56 | -0.35 | 0.88 | 0.47 | 0.33 | -0.33 | 0.65 | – | 0.47
15 | C[N+](C)(C)CCO.[Cl-] [Choline Chloride] | 12 ± 0.25 | – | -1.56 | -0.08 | 0.8 | -0.8 | 0.54 | -0.75 | -0.41 | 0.32 | – | -0.27 | -0.83 | -0.76 | 0.75 | -0.62 | –
